High-throughput results: PubChem, National Center for Advancing Translational Sciences (NCATS)
TRPML1 agonist = human mucolipin-1 channel agonism; TRPML1-expressing cells, Ca2+ dye fluorescence, FDSS; activation, % (no concentration beside the values); 410,000 tested, 0.12% active; in the data active = activation above about 50%; inconclusive = mostly about 30% to 49%; also: 0% is about no effect
Target sequence (Q9GZU1 whole entry, looked up): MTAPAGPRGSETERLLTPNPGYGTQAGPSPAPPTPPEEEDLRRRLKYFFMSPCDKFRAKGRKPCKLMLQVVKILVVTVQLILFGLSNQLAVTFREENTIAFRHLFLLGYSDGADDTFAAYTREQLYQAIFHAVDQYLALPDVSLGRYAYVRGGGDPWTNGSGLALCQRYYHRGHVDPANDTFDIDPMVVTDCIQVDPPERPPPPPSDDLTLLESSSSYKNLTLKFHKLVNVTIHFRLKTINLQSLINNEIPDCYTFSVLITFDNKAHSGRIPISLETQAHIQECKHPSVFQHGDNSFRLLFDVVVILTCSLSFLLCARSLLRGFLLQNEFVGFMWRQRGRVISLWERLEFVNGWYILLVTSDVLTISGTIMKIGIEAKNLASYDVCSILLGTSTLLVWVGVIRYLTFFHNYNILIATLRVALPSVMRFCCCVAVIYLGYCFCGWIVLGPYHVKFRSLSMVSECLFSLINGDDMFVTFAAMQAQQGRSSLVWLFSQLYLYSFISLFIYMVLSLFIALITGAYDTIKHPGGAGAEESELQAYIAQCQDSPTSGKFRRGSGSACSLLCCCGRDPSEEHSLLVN
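Agonist activity was taken from a 110 s kinetic Ca2+ dye read on the FDSS after pinning compounds onto TRPML1-DL cells. The cells were seeded at 1,500/well with Tet inducer, incubated about 16 h, then dye-loaded at room temperature.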
HEK293 tox = cytotoxic in the GLP-1 receptor inverse agonist counter-screen. HEK293 cAMP-luciferase reporter cells, luminescence, 24 h. Potency, µM (highest dose often 38.3 µM), without a hit: top-dose activity change, negative = inhibition, hits mostly inhibitors. 410,000 tested, 0.13% active;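 also: loss of luciferase light is scored as toxicity; potency is read from the fitted curve at half-maximal effect; % is scaled to controls: 0 for no effect and ±100 for the full control effect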
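A 23 nL compound transfer followed 12 hours of cell culture at 37 deg C; exposure then lasted 24 hr. Luciferase assay detection reagent was dispensed and plates read for luminescence after a 12 min room-temperature wait.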
GLP1R ag = activates the human GLP-1 receptor; HEK293 GLP-1R CRE-luciferase, luminescence, 4-6 h; cells express a hypersensitive GLP-1R form; Potency, µM (series often up to 45.6 µM), without a hit: at the top dose activation, most hits filed as activators; 380,000 tested, 0.007% active; also: potency is read from the fitted curve at half-maximal effect; % of control where 0% means no effect
TRPML1 blocker = inhibitors of human TRPML1 channel; 390,000 tested, 0.02% active; AID 624415; Q9GZU1; TRPML1-inducible cells, Ca2+ dye fluorescence, FDSS; active compounds read low; inhibition of EC80 agonist-evoked calcium signal; activity change, negative = inhibition, % (no concentration beside the values); in the data active = activity change below about -50%; inconclusive = between about -30% and that limit;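 also: stimulus is agonist 54-4 at its EC80 concentration; % is scaled to controls: 0 for no effect and ±100 for the full control effect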
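Tet-induced TRPML1-DL cells loaded with Ca8 no-wash calcium dye were read kinetically on FDSS. Compound addition was followed by EC80 agonist 54-4 (4 uM final); inhibition was read over 110 s.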
GLP-1R inv ag = GLP-1 receptor (human) inverse agonism | HEK293 GLP-1R CRE-luciferase, luminescence, 24 h; GLP-1R form is constitutively active | AID 624417 | 410,000 tested, 1.6% active | P43220 | Potency, µM (top dose mostly 38.3 µM), inactives show top-dose activity change, negative = inhibition, hits mostly inhibitors; also: potency is read from the fitted curve at half-maximal effect; % is scaled to controls: 0 for no effect and ±100 for the full control effect; nearly all actives have a fitted effect of over 55% in size
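Readout was luciferase luminescence, measured 12 min after detection reagent at room temperature. Beforehand, GLP-1R reporter HEK293 cells had sat 12 h, then received compounds for 24 hr at 37 deg C.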
Starred values were filed as active, the others as inactive; ? = inconclusive; . = no result given; [ ] = dose if it differs, or a comment. A selection: hits, their analogues and other compounds. The true share with any hit is near 1.8%. Unless noted, calls follow the shape of the dose curve; as a rule, active = well fitted curve in the direction sought with a large enough effect; inconclusive = small, poorly fitted or top-dose-only effect, or another doubt; inactive = no such curve, though single readings can be large; an effect the other way counts as inactive or inconclusive.

SMILES	TRPML1 agonist	HEK293 tox	GLP1R ag	TRPML1 blocker	GLP-1R inv ag
CN1CCC2(CC1)c1ccccc1-c1ccccc12	0.6	?	-4.3%	4.9	11.2µM*
[Hg+][c]1ccccc1	0.4	.	-7.9%	.	.
Oc1ccc(Cl)cc1Sc1cc(Cl)ccc1O	0.7	-11.2%	3.6%	5.3	10µM*
CN1C(=O)C(=Cc2ccc(N3CCOCC3)o2)C(=O)N(C)C1=S	10.9	5.4%	-0.7%	-0.8	15.6%
Cc1cc2ccccc2n1-c1ccc(C(=O)N2CCC(C(=O)NCc3ccc(Cl)cc3)CC2)s1	0.9	-9.8%	.	-16.5	?
CC(C)(C)c1ccc(C(=O)C2CCCN(C3CCC3)C2)cc1 (stereo unspecified)	0.4	-8.8%	25.8%	-5.7	10µM*
Cc1ccc(OCCOc2cccc(C=C3C(=O)NC(=O)NC3=O)c2)c(C)c1	1.3	-1.3%	-7.0%	7.8	6.31µM*
O=[N+]([O-])c1c(Cl)c(Cl)cc(Cl)c1Cl	.	.	-1.5%[96 µM]	.	.
COc1cccc(CN2CCCC(C(=O)Nc3ccc(-c4cscn4)cc3)C2)c1 (stereo unspecified)	0.3	?	-1.7%	4.7	?
CCOC(=O)C1(c2ccccc2)CCN(CCC(=O)Nc2cccc(Br)c2)CC1	1.2	?	11.7%	-7.9	3.16µM*
CCC1CC2CC3c4[nH]c5ccc(OC)cc5c4CCN(C2)C13 (stereo unspecified)	.	.	2.3%[96 µM]	.	.
c1ccc(Nc2c3c(nc4ccccc24)CCC3)cc1	3.0	?	5.7%	41.1	11.2µM*
COC(=O)C1=C(c2ccc(-c3ccccc3)c(F)c2)C[C@@H]2CC[C@H]1N2C(=O)N1CCCCC1	1.3	2.0%	6.0%	3.1	11.2µM*
Clc1ccc2c(N3CCNCC3)ccnc2c1	1.0	-1.7%	-5.0%	-6.6	-4.7%
CCCCCCCCCCCCCCCCn1cc[n+](C)c1	1.0	?	-3.1%	-8.5	7.08µM*
CN(C)CC(C(=O)Cc1ccccc1)c1ccccc1 (stereo unspecified)	7.1	?	-8.2%	6.2	5.01µM*
Oc1ccc(Cl)cc1	-0.8	5.4%	-3.1%	-5.8	4.4%
CN(C)CCCN(C(=O)CCc1ccccc1)c1nc2ccc(Br)cc2s1	0.7	?	10.0%	9.8	6.31µM*
Cc1ccc(-c2nnc(N3CCN(c4ccccn4)CC3)c3ccccc23)cc1	1.4	11.2µM*	0.6%	4.3	8.91µM*
CC(Oc1ccc(F)cc1)C(=O)N(CCC1=CCCCC1)c1c(N)n(Cc2ccccc2)c(=O)[nH]c1=O (stereo unspecified)	0.5	?	-10.6%	0.4	11.2µM*
Nc1c(C(=O)Nc2ccc(OC(F)(F)F)cc2)sc2nc3c(cc12)N1CCC3CC1	-0.6	2.0%	.	-15.8	?
S=C(SSC(=S)N1CCCCC1)N1CCCCC1	.	.	-7.0%	.	.
COC(=O)C1=C(c2ccc(OCc3ccccc3)cc2)C[C@@H]2CC[C@H]1N2C(=O)NCc1ccccc1	2.4	-2.0%	-6.6%	-3.9	?
CN(Cc1ccccc1)C(=O)CN1CCCC1=O	.	3.0%	-4.6%	.	11.4%
CCOC(=O)c1c(-c2ccc(OC)cc2)oc2ccc(OC(=O)N(C)C)cc12	1.1	-7.9%	6.4%	1.4	5.62µM*
SMILES	TRPML1 agonist	HEK293 tox	GLP1R ag	TRPML1 blocker	GLP-1R inv ag
O=C(COc1ccc2ccccc2c1)N1CCN(Cc2c[nH]c3ccccc23)CC1	-0.7	-32.2%	-1.5%	2.8	11.2µM*
COC(=O)C1=C(c2ccc(F)cc2OCc2ccccc2)C[C@@H]2CC[C@H]1N2C(=O)NCc1ccccc1Br	2.1	1.3%	0.8%	37.7	-4.9%
CNCC(O)c1cccc(OC(=O)c2ccccc2C)c1 (stereo unspecified)	1.1	15.7%	1.2%	-4.4	-8.3%
O=C(NCCN1CCC2(CC1)C(=O)NCN2c1cccc(F)c1)c1ccc2ccccc2c1	14.4	5.2%	-5.2%	.	7.94µM*
CC(C)C(=O)N1CCC(CN=Cc2c(O)n(C3CCCCC3)c(=O)n(C3CCCCC3)c2=O)CC1	1.4	-2.1%	-0.9%	6.4	2.82µM*
C[C@@H]([C@@H](O)c1ccccc1)N(C)C(=O)Cc1ccccc1	-0.4	4.8%	10.5%	6.3	-8.6%
O=Cc1c(C(=O)O)n(Cc2ccccc2F)c2ccccc12	0.5	11.6%	-2.2%	-10.2	20.0%
CN1CCN(c2ccccc2N)CC1	1.6	-9.5%	-9.4%	-4.8	0.4%
Cc1nc(C(F)(F)F)c(C(=O)N/N=C(\N)c2ccccn2)s1	-0.4	?	5.9%	11.7	?
CCCCCN1C(=O)c2cc(OC)ccc2[C@@]2(C(=O)OCC)Cc3cc(OC)ccc3[C@@H]12	1.4	?	-13.3%	.	7.08µM*
COC(=O)C1=C(c2ccc(OCc3ccccc3)cc2)C[C@@H]2CC[C@H]1N2C(=O)NCc1ccc(C(C)(C)C)cc1	1.2	-3.0%	-1.4%	16.2	4.47µM*
C[C@]12CC[C@H](O)C[C@H]1CC[C@@H]1[C@@H]2CC[C@]2(C)[C@@H](C3=CC(=O)OC3)CC[C@]12O	-0.3	?	-10.4%	-10.3	0.501µM*
CC12CCC(O)CC1CCC1C2CCC2(C)C(C3=CC(=O)OC3)CCC12O (stereo unspecified)	-0.1	?	-30.2%	4.9	1.12µM*
CC1OC(O[C@H]2C[C@@H](O)[C@]3(CO)[C@H]4[C@H](O)C[C@]5(C)[C@@H](C6=CC(=O)OC6)CC[C@]5(O)[C@@H]4CC[C@]3(O)C2)C(O)C(O)C1O (stereo partly specified)	-0.8	.	.	.	.
CCC1C(c2ccccc2)N(C)C(c2ccccc2)CC1(O)c1ccccc1 (stereo unspecified)	0.4	?	-0.1%	0.1	2.51µM*
O=C(COc1ccc(Br)cc1)N1CCN(Cc2c[nH]c3ccccc23)CC1	5.6	-25.9%	8.0%	-15.2	?
CC(C)n1c(/C=C/[C@H](O)C[C@H](O)CC(=O)O)c(-c2ccc(F)cc2)c2ccccc21	-0.2	-22.5%	-2.6%	7.3	3.16µM*
Cc1[nH]c2ccccc2c1CCNCc1cccnc1	-0.1	-13.0%	3.0%	-4.0	-7.4%
Cc1ccccc1C(c1ncccc1C)N(C)C(=O)C1CCN(CCOc2ccc(Cl)cc2Cl)CC1 (stereo unspecified)	0.8	10µM*	-11.1%	.	?
O=C(CN1CCN(C(=O)CNC(=O)c2ccc(-c3ccccc3)cc2)CC1)Nc1ccccc1Cl	-0.1	-29.2%	-1.4%	-4.9	10µM*
